# Rows were chosen to be rich in hits. Some 1.3% of all compounds tested hit in one or more screens of this group.
# RE007 growth inh = qHTS Assay for Inhibitors of the HIV-1 protein Vpr | S. pombe RE007 Vpr strain, BacTiter-Glo ATP luminescence, 24 h | Potency, µM (titrated, usually from 92.2 µM), inactives show top-dose activity change, negative = less growth, actives largely listed as inhibitors | 360,000 compounds, 0.21% hits; active = well fitted falling curve with a large enough effect; inconclusive = small, poorly fitted or top-dose-only effect; inactive = no such curve, though single readings can be large or run the other way; also: nearly all actives have a fitted effect of over 50% in size
#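 Fission yeast strain RE007, carrying one chromosomally integrated HIV-1 vpr copy, was seeded at OD 0.01 in PMG+AL medium with 23 nL pinned compound. After 24 h at 30 °C and 99% humidity, viability was read by BacTiter-Glo luminescence.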
# LmPK inhibitor = qHTS Assay for Inhibitors of Leishmania Mexicana Pyruvate Kinase (LmPK) | 290,000 compounds, 0.37% hits | purified LmPK, Kinase-Glo ATP luminescence, 1 h | Q27686 | AID 1721, 2009 | Potency, µM (doses to about 57.5 µM), for the others: top-dose activity change, negative = inhibition, actives largely listed as inhibitors
# Target sequence (Q27686 whole entry, looked up): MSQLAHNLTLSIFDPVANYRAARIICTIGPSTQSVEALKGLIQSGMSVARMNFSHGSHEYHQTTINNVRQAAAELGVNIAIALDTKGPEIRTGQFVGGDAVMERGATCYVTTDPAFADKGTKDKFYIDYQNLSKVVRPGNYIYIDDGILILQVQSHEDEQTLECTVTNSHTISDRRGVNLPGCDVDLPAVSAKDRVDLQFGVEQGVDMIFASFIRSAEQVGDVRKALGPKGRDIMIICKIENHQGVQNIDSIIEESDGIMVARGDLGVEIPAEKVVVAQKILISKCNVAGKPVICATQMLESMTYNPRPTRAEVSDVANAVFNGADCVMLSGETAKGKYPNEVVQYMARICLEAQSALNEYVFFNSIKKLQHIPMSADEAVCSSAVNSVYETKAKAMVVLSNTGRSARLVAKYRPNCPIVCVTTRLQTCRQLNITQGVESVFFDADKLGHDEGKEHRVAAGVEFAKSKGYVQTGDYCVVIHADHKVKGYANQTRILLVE
#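 Screened at intermediate enzyme activity to detect both inhibitors and activators: LmPK at 0.1 nM, with a 0.5 nM enzyme column as activation reference. PEP 0.5 mM, ADP 0.1 mM; ATP detected by luminescence after 1 h.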
# Vaccinia Venus = qHTS for Stage-Specific Inhibitors of Vaccinia Orthopoxvirus: Venus Reporter Primary qHTS; Vaccinia virus Venus reporter expression, fluorescence; 330,000 compounds, 0.46% hits; Potency, µM (doses to about 36.5 µM), for inactives: at the top dose activity change, negative = inhibition, most hits filed as inhibitors; AID 720580, 2013; calls by dose curve; tested in A549 cells; also: nearly all actives have a fitted effect of over 30% in size
# TbPYK inhibitor = qHTS of Trypanosoma Brucei Inhibitors | TbPYK enzyme, Kinase-Glo Plus ATP luminescence, 45 min | AID 624173, 2012 | Potency, µM (doses to about 76.8 µM), without a hit: at the top dose activity, negative = inhibition, usual class: inhibitors | 410,000 compounds, 0.12% hits | pyruvate kinase (Trypanosoma brucei), Q57TT1; also: nearly all actives have a fitted effect of over 50% in size
#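 Enzyme and substrate buffer are dispensed first and compound is pin-transferred. ADP at 130 uM final then starts the reaction, which runs 45 min at room temperature. Detection reagent is added for 10 min before luminescence is imaged.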
# AMA1 RON2 block = qHTS for Inhibitors of AMA1-RON; Towards Development of Antimalarial Drug Lead: Primary Screen. 360,000 compounds, 0.2% hits. AlphaScreen AMA1-biotinylated RON2 peptide binding. Plasmodium falciparum AMA1 (3D7) - RON2 peptide interaction. Potency, µM (doses to about 58.2 µM), for inactives: at the top dose activity change, negative = inhibition, actives largely listed as inhibitors;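 also: 0% = vehicle wells and -100% = peptide control; nearly all actives have a fitted effect of over 45% in size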
#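 AMA1 (3D7) with his tag at 25 nM final met compounds first, then biotinylated RON2 peptide at 25 nM; detection used donor plus acceptor beads, 10 µg/mL apiece, read by AlphaScreen after 30 min at room temperature.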
# VACV mCherry inh = qHTS for Stage-Specific Inhibitors of Vaccinia Orthopoxvirus: mCherry Reporter Primary qHTS. AID 720579, 2013. Vaccinia virus mCherry reporter infection, fluorescence. Potency, µM (titrated, usually from 36.5 µM), inactives show top-dose activity change, negative = inhibition, most hits filed as inhibitors. 310,000 compounds, 0.63% hits; calls by dose curve; tested in A549 cells; also: nearly all actives have a fitted effect of over 35% in size
# * = called active by the depositor; i = inactive; ? = inconclusive; . = not tested or not shown; ! = a repeat was not active; [ ] = another dose, or the depositor's remark. Unless noted, calls follow the shape of the dose curve; as a rule, active = well fitted curve in the direction sought with a large enough effect; inconclusive = small, poorly fitted or top-dose-only effect, or another doubt; inactive = no such curve, though single readings can be large; an effect the other way counts as inactive or inconclusive. Unless noted, % is scaled to controls: 0 for no effect and ±100 for the full control effect; potency is read from the fitted curve at half-maximal effect.
SMILES,RE007 growth inh,LmPK inhibitor,Vaccinia Venus,TbPYK inhibitor,AMA1 RON2 block,VACV mCherry inh
CC(C)(C)c1cc(C(C)(C)C)c(NC(=O)c2c[nH]c3ccccc3c2=O)cc1O,.,.,.,0%,.,.
Cn1c(=O)c2c(SCC(=O)N3CCCc4ccccc43)nc(CC(C)(C)C)nc2n(C)c1=O,6%,-1%,11µM*,-11%,-6%,?
CC(=O)/C=C/c1ccc2c(c1)S(=O)(=O)N(C1CCCC1)[C@H]2CC(C)=O,.,.,-8%,.,.,-6%
Cc1nc2nc(C)n(CCN3CCOCC3)c(=O)c2c(-c2cccc([N+](=O)[O-])c2)c1C(=O)CCCCCCCCCCN1CCC(c2ccccc2)(c2ccccc2)CC1,2%,.,10µM*,-2%,?,?
CN1CCN(Cc2nc3ccccc3c(=O)n2Cc2nc(-c3ccc([N+](=O)[O-])cc3)cs2)CC1,-5%,1%,10µM*,7%,?,10µM*
COC(=O)c1c(OCc2ccccn2)cc(=O)n2c1CCN(Cc1cccc(C(F)(F)F)c1)CC2,.,.,-18%,.,.,-23%
O=C(CCl)Nc1c[nH]c(=O)[nH]c1=O,-1%,11%,7.9µM*,4%,1%,7.1µM*
O=C(CCc1nnc2n(Cc3ccccc3Cl)c(=O)c3ccccc3n12)Nc1ccc(F)cc1,.,.,10µM*,-11%,.,10µM*
Cc1c(N/N=C(\C#N)C(=O)c2ccc(Cl)cc2)c(=O)n(-c2ccccc2)n1C,1%,4%,?,-13%,2%,11µM*
CC(=O)OC(C)(C)/C=C/C(=O)C(C)(O)C1C(O)CC2(C)C3CC=C4C(CC(O)C(=O)C4(C)C)C3(C)C(=O)CC12C (centres undefined),-2%,.,40µM*,-8%,6%,?
Cn1c(C2CCC2)nc2cc(C(=O)N3CCOc4ccccc4C3)cc(NC(=O)C3CCCO3)c21 (centres undefined),.,.,-4%,.,.,-18%
CC(C)(C)CC(C)(C)N=C1Nc2ccc(Cl)cc2N[C@]12C[C@H]1CCCC(=O)N3CC[C@@H](C2)[C@@H]13,.,.,?,.,.,-16%
Cc1ccc(S(=O)(=O)c2ccccc2)cc1S,.,14µM*,.,.,.,.
O=[N+]([O-])c1cccc(/C=N/Nc2nccnc2Cl)c1,-14%,14µM*,-18%,-19%,-17%,i
CCN(CC)C(=O)[C@H]1CC(CC(=O)NC/C=C(\C)CCC=C(C)C)C(=O)N2CCc3c([nH]c4ccc(OC)cc34)[C@]12C (some centres undefined),-9%,.,?,-3%,?,13µM*
CCOc1ccc(C(=O)NC2CCN(C(=S)NCc3ccco3)CC2)cc1,-13%,2%,-19%,7%,-3%,i
CN(C)c1ccc(Nc2nc(-c3cccnc3)cs2)cc1,-16%,-18%,-15%,-7%,?,-9%
COc1ccc(CN2CCOc3c(O)cc(-c4cc(C)c5ccc(F)cc5n4)cc3C2)c(O)c1,.,.,-10%,.,.,-18%
Cc1cccc(CNC(=O)c2cnn(-c3nccc(-c4cccs4)n3)c2C(C)C)n1,.,.,-13%,.,.,-23%
CN(C)CCN1C(=O)c2cccc3cc([N+](=O)[O-])cc(c23)C1=O,-12%,.,?,-2%,-17%,1.1µM*
O=C(c1ccccc1)c1ccccc1N1C(=O)C=CC1=O,35µM*,14µM*,-19%,5µM*,-16%,-20%
Cc1cc(O)cc2c1O[C@](C)(CCC(=O)O)CC2,.,.,-14%,.,.,i
COc1ccc(C(=O)N2CCOc3ccc(CN4CCN(c5ccccn5)CC4)cc3C2)o1,.,.,-3%,.,.,-7%
CC1=C(O)C(=O)C=C2C1=CC=C1[C@]2(C)CC[C@@]2(C)C3C[C@](C)(C(=O)O)CC[C@@]3(C)CC[C@@]12C (some centres undefined),.,.,11µM*,.,.,14µM*
COc1cc2nc(N3CCN(c4cc(C)ccc4C)CC3)nc(N)c2cc1OC,30%,0%,10µM*,-11%,-19%,?
SMILES,RE007 growth inh,LmPK inhibitor,Vaccinia Venus,TbPYK inhibitor,AMA1 RON2 block,VACV mCherry inh
Cc1ccc(C)c(-c2csc(NC(=O)C3=COCCO3)n2)c1,25µM*,.,-7%,-1%,-9%,-11%
Cc1cccc(NC(=O)CN2C(=O)C(c3ccccc3)=NC23CCC(C)CC3)c1 (centres undefined),.,.,-13%,-1%,.,i
COc1ccccc1N1CCN(c2nc(CNC(=O)c3ccc4c(c3)OCO4)nc3ccccc23)CC1,.,.,-14%,.,.,i
CN(C)CCCNC(=O)c1ccc(-c2nc(-c3ccc(Cl)cc3)cs2)cc1,-21%,-1%,22µM*,0%,7%,?
C(/C=C/c1ccco1)=N/N1CCN(c2ccccc2)CC1,-28%,-14%,16%,-16%,?,.
COc1ccc(-c2nc3ccccc3c(=O)o2)cc1,?,18µM*,-21%,2%,-27%,0%
O=C(NC1CC1)[C@@H]1C[C@H](Sc2nc3ccccc3[nH]2)CN1CC1CCCCC1,.,.,-12%,.,.,-18%
Oc1ccccc1C(Nc1nccs1)c1ccc2cccnc2c1O (centres undefined),3%,-4%,?,2%,-21%,8.9µM*
CC(=O)N1CCc2c(sc(NC(=O)c3ccc([N+](=O)[O-])o3)c2C(N)=O)C1,-11%,.,5µM*,?,53%,1.8µM*
COc1ccc(C(=O)c2cn(Cc3ccc(C)cc3)c3cc4c(cc3c2=O)OCO4)cc1,.,.,-5%[7.34 µM],-2%,.,-4%[7.34 µM]
CC(=O)O[C@H]1C[C@H](O[C@H]2[C@@H](O)C[C@H](O[C@H]3[C@@H](O)C[C@H](O[C@H]4CC[C@@]5(C)[C@H](CC[C@@H]6[C@@H]5C[C@@H](O)[C@]5(C)[C@@H](C7=CC(=O)OC7)CC[C@]65O)C4)O[C@@H]3C)O[C@@H]2C)O[C@H](C)[C@H]1O[C@@H]1O[C@H](CO)[C@@H](O)[C@H](O)[C@H]1O,.,.,2.5µM*,.,.,?
NC(CCc1ccccc1)c1csc(Nc2cnccn2)n1 (centres undefined),24%,.,?,3%,98%,10µM*
Clc1ccccc1CN1CCN(/N=C/C=C\c2ccco2)CC1,-11%,4%,3%,-8%,10µM*,-2%
O=c1[nH]nc(-c2ccc(F)cc2)cc1-c1ccccc1,3%,1%,-21%,-7%,-3%,i
CC(O)CNc1ncnc2nc[nH]c12 (centres undefined),-14%,2%,.,-12%,5%,.
Cc1ccc(N=c2ssnc2Cl)cc1,-92%,-16%,.,28µM*,32%,.
NC(=S)N/N=C1\CC(c2ccc3c(c2)OCCCO3)Oc2ccc(F)cc21 (centres undefined),4%,2%,0%,-13%,7%,-27%
CCC(C)N(CC(=O)Nc1cccc(C)c1C)C(=O)CCl (centres undefined),6%,4%,?,-9%,11%,4.5µM*
CC(=O)NC(NC(=S)Nc1ccc(N=Nc2ccccc2C)cc1C)C(Cl)(Cl)Cl (centres undefined),-14%,0%,-17%,-4%,-7%,i
